From article PMC4336329 (PLoS ONE, 2015)
Screen size: about 310,000 compounds; about 2,200 (0.71%) showed an effect of 50% or more. Effects have a minus sign here. The full list was thinned out, with strong results kept by preference.

target: human ether-à-go-go-related gene (hERG) potassium channel (human, UniProt Q12809); experiment: primary screen, population patch clamp on CHO cells stably expressing hERG; higher = less effect of the substance
Protocol: Briefly, Chinese hamster ovary (CHO) cells stably expressing the hERG channel were dislodged from tissue culture flasks and dispensed into PPC plates. […] During the recording, background leak currents were estimated by a 100 ms step to -80 mV from an initial holding potential of -70 mV and subtracted from the subsequent current measurement. The campaign was conducted in two phases using slight differences in recording protocol. In the first phase, the initial voltage pulse used a 100 ms step to -30 mV from a holding potential of -70 mV, a 2 s conditioning step to +25 mV, and a 2 s test step to -30 mV. During the second phase of the screen, the potential during the conditioning step was raised to +45 mV. In both phases of the campaign, a secondary voltage pulse was applied using the same parameters as the second phase initial pulse. The initial and secondary pulses were applied in the absence of compound, and upon application of 1 μM and 10 μM test concentrations. Small molecule effects on hERG current density were quantified by […].

human ether-à-go-go-related gene (hERG) potassium channel, sequence (Q12809 whole entry, looked up): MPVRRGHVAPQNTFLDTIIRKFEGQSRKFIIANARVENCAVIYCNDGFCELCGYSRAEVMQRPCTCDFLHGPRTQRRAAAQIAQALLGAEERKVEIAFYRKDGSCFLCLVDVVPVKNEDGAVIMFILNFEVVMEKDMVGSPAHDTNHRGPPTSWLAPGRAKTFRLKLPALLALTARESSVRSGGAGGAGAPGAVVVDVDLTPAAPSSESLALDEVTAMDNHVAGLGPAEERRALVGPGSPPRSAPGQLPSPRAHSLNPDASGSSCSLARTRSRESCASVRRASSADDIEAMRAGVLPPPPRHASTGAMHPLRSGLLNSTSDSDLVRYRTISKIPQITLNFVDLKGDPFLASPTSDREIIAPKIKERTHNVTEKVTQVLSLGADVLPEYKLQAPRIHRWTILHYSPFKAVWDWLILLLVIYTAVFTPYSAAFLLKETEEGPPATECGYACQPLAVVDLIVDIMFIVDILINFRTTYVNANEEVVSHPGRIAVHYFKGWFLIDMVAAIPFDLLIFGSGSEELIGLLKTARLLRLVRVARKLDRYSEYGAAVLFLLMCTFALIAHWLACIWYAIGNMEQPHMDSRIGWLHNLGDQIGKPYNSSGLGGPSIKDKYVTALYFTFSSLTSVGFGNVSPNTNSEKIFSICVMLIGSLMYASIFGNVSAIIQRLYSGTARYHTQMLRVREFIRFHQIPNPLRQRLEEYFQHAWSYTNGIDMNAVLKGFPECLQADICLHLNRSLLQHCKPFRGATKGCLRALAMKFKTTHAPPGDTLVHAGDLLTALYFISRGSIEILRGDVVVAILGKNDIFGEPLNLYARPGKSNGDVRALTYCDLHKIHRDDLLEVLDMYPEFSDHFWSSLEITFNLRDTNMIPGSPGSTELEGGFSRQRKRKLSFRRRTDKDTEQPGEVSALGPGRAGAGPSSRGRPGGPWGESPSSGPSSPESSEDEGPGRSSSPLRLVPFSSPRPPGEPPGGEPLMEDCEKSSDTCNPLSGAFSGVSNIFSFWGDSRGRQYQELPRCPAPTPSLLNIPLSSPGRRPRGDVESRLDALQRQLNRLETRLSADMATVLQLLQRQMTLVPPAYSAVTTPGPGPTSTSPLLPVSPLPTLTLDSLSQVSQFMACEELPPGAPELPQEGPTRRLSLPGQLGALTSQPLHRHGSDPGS

Point of comparison: `COc1ccc(C2CC(c3ccccc3)=NN2C(=O)c2ccc(Cl)c([N+](=O)[O-])c2)cc1` (stereo not shown), “hERG current change (%, negative = inhibition) at 1uM” value 9.38%. Against it:
- CN(CC(=O)Nc1ccc(Cl)c(C(F)(F)F)c1)C(=O)c1cn2ccccc2n1 — lower, 5.27%
- O=C(N/N=C/c1cc(Br)c(O)c(Br)c1)c1cccnc1 — higher, 18.5%
- COc1ccccc1/C=C(/C(=O)OCC(=O)Nc1ccc(N(C)C)cc1)c1ccccc1 — lower, 9.09%
- COc1ccccc1C(=O)N/N=C/c1cnc2ccccc2n1 — lower, 6.27%
- O=C1CCN(Cc2ccccc2)CCN1[C@H](COc1ccccc1)Cc1ccccc1 — lower, -7.61%
- CN1CCC(=O)N([C@H](COc2ccccc2)Cc2ccccc2)CC1 — lower, -8.2%
- O=C1CCN(CCc2ccccc2)CCN1[C@H](COc1ccccc1)Cc1ccccc1 — lower, -60.4%
- CCOc1ccc(C(=O)COC(C)=O)cc1 — higher, 9.74%
- O=c1[nH]c(C2CCCN(S(=O)(=O)c3ccc(F)cc3)C2)nc2c1nnn2Cc1ccccc1 (stereo not shown) — lower, 7.82%
- OCCC1CN(Cc2cnc(-c3ccc(Cl)cc3)nc2)CCN1C1CCCC1 (stereo not shown) — lower, -62%
- CC(C)CCN1CCN(CCCc2ccccc2)CC1CCO (stereo not shown) — lower, -1.8%
- OCCC1CN(C/C(Cl)=C/c2ccccc2)CCN1C1CCCC1 (stereo not shown) — lower, -43.4%
- OCCC1CN(Cc2cnc(-c3ccc(Cl)cc3)nc2)CCN1C1CCCCC1 (stereo not shown) — lower, -31.1%
- OCCC1CN(CC#Cc2ccccc2)CCN1C1CCCC1 (stereo not shown) — lower, -7.79%
- Cc1cccc(-c2ncc(CN3CCN(C4CCCC4)C(CCO)C3)cn2)c1 (stereo not shown) — lower, -15.1%
- CC(C)CCN1CCN(CC(c2ccccc2)c2ccccc2)CC1CCO (stereo not shown) — lower, -81.9%
- CC(C)CCN1CCN(CC#Cc2ccccc2)CC1CCO (stereo not shown) — lower, 4.3%
- OCCC1CN(CC(c2ccccc2)c2ccccc2)CCN1C1CCCC1 (stereo not shown) — lower, -74.5%
- COc1ccc(S(=O)(=O)Nc2ccc(-c3ccc(N4CCCC4)nn3)cc2)cc1C — higher, 11.6%
- CC(Oc1ccc(Cl)cc1Cl)c1ccnc(N)n1 (stereo not shown) — higher, 16.2%
- Clc1ccccc1C1=Nn2c(nnc2-c2ccco2)SC1 — lower, 4.48%
- CC(=O)N1C[C@H](O)C[C@H]1C(=O)O — lower, -19%
- O=C(COc1ccccc1)NNc1c2ccccc2nc2ccccc12 — lower, 4.4%
- Cc1ccc(C)c(NC(=O)Cn2nc(-c3ccccc3)nc2-c2ccccc2)c1 — higher, 16.6%
- CNS(=O)(=O)c1cccc(C(=O)OCC(=O)c2cc3ccccc3o2)c1 — higher, 21%
- Cc1cccc(N2C(=O)NC(=O)/C(=C\c3cnn(-c4ccccc4)c3)C2=O)c1 — higher, 12.6%
- Cc1cc(Cl)ccc1NC(=O)CN1CCN(C(=O)c2ccco2)CC1 — lower, -57.1%
- CCN(CC)CCNCC(=O)Nc1ccc(Cl)cc1C(=O)c1ccccc1.O=C(O)C(=O)O — lower, -84.2%
- O=C(CN1CCCC1)Nc1ccc(Cl)cc1C(=O)c1ccccc1.O=C(O)C(=O)O — lower, 0.588%
- CN1CCN(c2ccc([N+](=O)[O-])cc2C(=O)c2ccccc2)CC1 — lower, -17.5%
- CN1CCN(C(=S)SCC(=O)Nc2ccc(Cl)cc2C(=O)c2ccccc2)CC1 — lower, -5.6%
- CN1CCN(CC(=O)Nc2ccc(Cl)cc2C(=O)c2ccccc2)CC1 — lower, -83.3%
- CN1CCN(CC(=O)Nc2cccc([N+](=O)[O-])c2)CC1 — lower, 5.95%
- CCN(CC)CC(=O)Nc1ccc(Cl)cc1C(=O)c1ccccc1 — lower, 6.87%
- CN1CCN(CC(=O)Nc2ccc([N+](=O)[O-])cc2C(=O)c2ccccc2)CC1 — lower, -91.5%
- CN(C)CCCNCC(=O)Nc1ccc(Cl)cc1C(=O)c1ccccc1.O=C(O)C(=O)O — lower, -21.2%
- O=C(CN1CCN(C(=O)c2ccco2)CC1)Nc1cc(Cl)ccc1Cl — lower, -8.91%
- Cc1ccccc1NC(=O)CN1CCN(C(=O)c2ccco2)CC1 — lower, 5.5%
- O=C1NC(=S)N(c2ccccc2)C(=O)/C1=C/c1ccco1 — lower, 5.88%
- COc1ccc(-n2nnnc2SCC(=O)c2ccc(O)c(O)c2)cc1 — lower, 1.49%
- Cc1ccccc1-c1nc2ccc(Cl)cc2c(=O)n1O — higher, 15.4%
- CCOC(=O)c1ccc(NC(=O)CNC(=O)c2ccccc2)cc1 — lower, 7.06%
- CCSc1nnc(NC(=O)Nc2cccc(C)c2)s1 — higher, 12.2%
- Cn1nc([N+](=O)[O-])nc1Sc1nnnn1-c1ccc(C(=O)O)cc1 — lower, 8.97%
- CCCCn1c(CCNC(=O)c2ccco2)nc2ccccc21 — lower, 7.54%
- Cc1cc(C)cc(-c2nnc(SCC(=O)c3ccc4c(c3)OCCO4)o2)c1 — higher, 16%
- Cc1cn(COC/C=C/c2ccccc2)c(=O)[nH]c1=O — lower, 7.16%
- Cc1cccc(C(=O)NCCCNC(=O)c2ccc(C)nc2)c1 — higher, 10.6%
- CC(=O)N1CCN(CC(=O)Nc2ccccc2Sc2ccc(Cl)cc2)CC1 — lower, -58.3%
- COc1ccc2oc(C(=O)c3ccccc3)c(NC(=O)CN3CCN(C)CC3)c2c1 — lower, -12.2%
- Cc1cc(Cl)ccc1OCCCC(=O)N1CCOCC1 — lower, -7.13%
- O=C(CN1CCN(C(=O)c2ccccc2)CC1)Nc1ccc(Cl)cc1F — lower, -54.8%
- Cc1cc(Cl)ccc1OCCCC(=O)N1CCN(C(=O)c2ccco2)CC1 — lower, -59.1%
- Cc1cc(Cl)ccc1OCCCC(=O)N1CCN(C)CC1 — lower, 0.322%
- CN1CCN(CC(=O)Nc2c(C(=O)c3ccccc3)oc3ccccc23)CC1 — lower, -83.2%
- O=C(CN1CCCC1)Nc1ccccc1Sc1ccc(Cl)cc1 — lower, -0.77%
- O=C(CN1CCN(C(=O)c2cccc(F)c2)CC1)Nc1ccccc1F — lower, -36.4%
- CC(=O)N1CCN(CC(=O)Nc2ccccc2Sc2ccccc2)CC1 — lower, -29.8%
- CN1CCN(CC(=O)Nc2c(C(=O)C3CC3)oc3ccccc23)CC1 — lower, -16.9%
- O=C(CN1CCCCCC1)Nc1ccc(Cl)cc1F — higher, 14.6%
